Among all 310,000 compounds or so, about 14,000 (4.5%) showed an effect of 50% or more. Effects have a minus sign here. The entries come from a sample that favours strong results as a whole.

This note sets out measurements from publication PMC4336329 (PLoS ONE, 2015).
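Note: peak tail current of the secondary pulse compared with the same well before compound.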

Sequence of human ether-à-go-go-related gene (hERG) potassium channel (Q12809 whole entry, looked up): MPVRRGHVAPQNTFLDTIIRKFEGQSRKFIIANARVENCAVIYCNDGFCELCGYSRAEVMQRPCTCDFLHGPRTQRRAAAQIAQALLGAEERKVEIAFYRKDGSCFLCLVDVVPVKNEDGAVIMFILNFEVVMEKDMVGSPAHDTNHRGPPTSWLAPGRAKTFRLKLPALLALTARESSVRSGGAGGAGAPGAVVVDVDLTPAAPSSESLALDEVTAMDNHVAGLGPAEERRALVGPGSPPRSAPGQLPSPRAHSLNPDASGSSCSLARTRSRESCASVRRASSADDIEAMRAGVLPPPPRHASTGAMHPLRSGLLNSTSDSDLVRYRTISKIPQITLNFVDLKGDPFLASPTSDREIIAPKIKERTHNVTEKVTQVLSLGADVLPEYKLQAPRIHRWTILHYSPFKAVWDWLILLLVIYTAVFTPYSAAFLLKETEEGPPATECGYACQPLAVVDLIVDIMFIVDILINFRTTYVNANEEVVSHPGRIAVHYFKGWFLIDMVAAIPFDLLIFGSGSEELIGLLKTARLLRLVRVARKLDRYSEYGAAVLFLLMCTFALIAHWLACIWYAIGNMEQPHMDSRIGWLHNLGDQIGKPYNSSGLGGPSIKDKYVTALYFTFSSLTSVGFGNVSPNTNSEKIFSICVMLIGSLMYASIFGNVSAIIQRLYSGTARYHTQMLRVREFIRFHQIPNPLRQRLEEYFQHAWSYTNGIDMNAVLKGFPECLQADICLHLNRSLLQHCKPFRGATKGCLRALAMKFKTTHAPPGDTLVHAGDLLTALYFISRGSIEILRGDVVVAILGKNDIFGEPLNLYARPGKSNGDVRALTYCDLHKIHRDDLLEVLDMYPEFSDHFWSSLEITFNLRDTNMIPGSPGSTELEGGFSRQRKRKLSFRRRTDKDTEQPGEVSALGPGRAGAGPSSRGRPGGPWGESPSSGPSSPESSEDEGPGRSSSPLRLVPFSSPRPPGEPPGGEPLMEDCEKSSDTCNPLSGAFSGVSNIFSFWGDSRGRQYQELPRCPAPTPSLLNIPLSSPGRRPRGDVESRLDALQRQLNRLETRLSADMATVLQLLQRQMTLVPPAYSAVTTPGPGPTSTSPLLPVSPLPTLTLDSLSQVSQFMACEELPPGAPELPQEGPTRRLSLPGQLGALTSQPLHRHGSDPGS

The assay concerns the target human ether-à-go-go-related gene (hERG) potassium channel (human, UniProt Q12809). Description: primary screen, population patch clamp on CHO cells stably expressing hERG; higher = less effect of the substance.
Consider `CCN(Cc1ccccc1)C(=O)C1CCN(C(=O)Nc2ccccc2)CC1`, for which the “hERG current change (%, negative = inhibition) at 10uM” value came out at 14.8%. The value for `Cc1ccc(S(=O)(=O)N2CCC(C(=O)NN3CCCCC3)CC2)cc1` was 4.16%; that for `COc1ccccc1Cn1c(=O)c2ccccc2n2c(SCc3csc(C)n3)nnc12` was -6.34%. The value for `COc1ccccc1N1CCN(Cc2ccc(OC)c3ccccc23)CC1` was -5.46%; that for `Cc1cccc(NC(=O)COc2coc(CN3CCN(c4ccccc4)CC3)cc2=O)c1` was -7.9%; that for `Cc1ccc(-c2cccc(CN3CCN(C4CCN(C(C)C)CC4)C(CCO)C3)c2)o1` (stereo not shown) was -59.4%. The value for `COc1ccc(F)cc1C(=O)C1CCCN(Cc2cnc(N3CCCC3)s2)C1` (stereo not shown) was -29.4%; that for `C/C=C(\C)CN1CCN(c2cccc(C)c2C)CC1` was -3.49%; that for `CC(C)(CO)NCc1c(OCc2ccc(Cl)cc2)ccc2ccccc12.Cl` was -75.6%. With `CCOC(=O)c1sc(NC(=O)CCN2CCC(C)CC2)c(C(=O)OCC)c1C`, the “hERG current change (%, negative = inhibition) at 10uM” value is 9%. With `CCOc1ccc(CCNC(=O)Cn2c(-c3nonc3N)nc3ccccc32)cc1OCC`, the “hERG current change (%, negative = inhibition) at 10uM” value is recorded as -3.72%. Under `CCCN1Cc2cccc(C(=O)NCc3ccccc3)c2C1=O` stands -34.9%; under `COc1ccc(CCN(C)Cc2c(F)cccc2F)cc1OC`, -25.6%; under `CCOc1ccc(C(=O)NCC(=O)N2CCC(C)CC2)cc1OCC`, 3.68%. The value for `COc1cccc(CNC(=O)c2nnn(CC(=O)Nc3ccc(Br)cc3)c2N)c1` was 17.5%; that for `CC1CC(C)CN(C(=O)CCCn2c(=S)[nH]c3ccccc3c2=O)C1` (stereo not shown) was -3.01%; that for `CCOc1cc(Br)ccc1S(=O)(=O)NCc1ccccc1` was -30.3%. The value for `COC(=O)c1ccc(Oc2c(Cl)cccc2[N+](=O)[O-])cc1` was 3.65%; that for `CN(C)S(=O)(=O)c1cccc(-c2cn3ccccc3n2)c1` was -2.91%; that for `COc1ccc(C(=O)c2coc3ccc(O)c(CN4CCCCC4)c23)cc1` was -76.9%.

As to `O=C1c2ccccc2S(=O)(=O)N1CCOc1ccc(F)cc1`, the “hERG current change (%, negative = inhibition) at 10uM” value is recorded as -27.6%. The value for `Cc1ccc(C(=O)Nc2ncccc2O)cc1S(=O)(=O)N1CCCCC1` was -14.3%; that for `Cc1cc(NC(=O)CSc2nc3c(C)c(C)ccc3cc2C)no1` was -44.6%. Under `Cc1ccc(C(=O)N/C(=C/c2cccnc2)C(=O)O)cc1` stands 8.41%; under `Oc1ccccc1N1CCN(CC(O)COCc2ccccc2Cl)CC1` (stereo not shown), -42%; under `Cc1ccccc1OCC(=O)OCn1nnc2ccccc2c1=O`, 19.6%. The value for `O=C(NCCc1ccccc1)C1CCN(C2CCN(Cc3ccco3)CC2)CC1` was -62.7%. As for `N#Cc1ncccc1CCc1cccc(Cl)c1`, the “hERG current change (%, negative = inhibition) at 10uM” value is on record as -11.1%. The value for `O=C(Cc1csc(NC(=O)Nc2ccc(Cl)cc2)n1)NCc1ccccn1` was -44.7%; that for `COc1ccc(S(=O)(=O)N2CCN(Cc3cccc(F)c3)CC2)cc1` was -3.34%. Under `CC(=O)c1cccc(Nc2nc(-c3ccccc3)nc3ccccc23)c1.Cl` stands 26.9%.

Take `Nn1c(SCC(=O)NC2CCS(=O)(=O)C2)nnc1-c1cccs1` (stereo not shown): the “hERG current change (%, negative = inhibition) at 10uM” value is recorded as 16.7%. Under `CCN(CC(=O)NC(C)C)C(=O)[C@@H](NC(=O)c1ccco1)C(C)C` stands 11.5%. The value for `Cc1ccc(NC(=O)c2ccc(Br)o2)cc1S(=O)(=O)N(C)C` was -54.7%; that for `Cc1ccc(N(Cc2ccccc2)C(=O)c2cccc(S(=O)(=O)N3CCOCC3)c2)cc1` was -74.5%; that for `CCn1c(SCC(=O)Nc2ccccc2Cl)nnc1C1CC1` was 6.78%. Under `C=CCNC(=O)CC1C(=O)NCCN1Cc1ccc(-c2ccccc2)cc1` (stereo not shown) stands -7.59%; under `COCCn1c(SCC(=O)Nc2cc(C)nn2-c2ccccc2)nnc1-c1ccncc1`, -37.7%; under `COc1ccc(CCNC(=O)CSc2nnc3ccc(-c4ccccn4)nn23)cc1`, -51.6%. Consider `CS(=O)(=O)N1CCN(C(=O)Cc2ccc([N+](=O)[O-])cc2)CC1`, for which the “hERG current change (%, negative = inhibition) at 10uM” value was 0.692%. The value for `COc1ccc(NC(=O)CN(C)CC(=O)Nc2sc3c(c2C(N)=O)CCC3)cc1` was -79%; that for `Cn1c(CCCOc2ccc(Cl)cc2Cl)nnc1SCC(=O)Nc1cccc(F)c1` was -3.24%; that for `CCC(C)NC(=O)CSc1nc2c(sc(=S)n2Cc2ccco2)c(=O)n1-c1ccccc1` (stereo not shown) was -9.99%.
